This is a sample that favours compounds with a hit; in the whole collection about 27% have one here.
sEH activator = soluble epoxide hydrolase activators, primary screen, biochemical, human sEH; activation, % at 2 µM; 91,000 compounds, 0.04% hits; purified human sEH enzymatic activity, activator screen; AID 717, 2007; Bifunctional epoxide hydrolase 2 (Homo sapiens), P34913; in the data active means activation above about 37%
sEH inhibitor = soluble epoxide hydrolase inhibitors, primary screen, biochemical, human sEH; inhibition, % at 2 µM; 91,000 compounds, 0.34% hits; recombinant human sEH enzymatic activity assay; AID 707, 2007; in the data active means inhibition above about 80%
CYP2C19 act = human CYP2C19 activators, primary screen, biochemical, luminescence. AID 1025, 2008. recombinant CYP2C19, luciferin-H EGE luminescence; active compounds read high; 0 = fully inhibited enzyme, 1 = untreated enzyme. activation factor at 5 µM. 96,000 tested, under 10 active. Cytochrome P450 2C19 (Homo sapiens), P33261;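 active means activation factor of at least 2 at 5 µM in the primary screen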;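 further: 0 = wells with 2.5 mM tranylcypromine and 1 = vehicle-only wells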
CYP2C9 inhib = blockers of cytochrome P450 2C9 activity – biochemical, luminescence, ADME assay, primary screen; P11712; CYP2C9 Supersomes, luciferin-H conversion; inhibition, % at 5 µM; 96,000 compounds, 20% hits; AID 777, 2007;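 active means blocking of liver enzyme CYP2C9 beyond about 50% at 5 µM, limit read from the data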
Target sequence (P11712 whole entry, looked up): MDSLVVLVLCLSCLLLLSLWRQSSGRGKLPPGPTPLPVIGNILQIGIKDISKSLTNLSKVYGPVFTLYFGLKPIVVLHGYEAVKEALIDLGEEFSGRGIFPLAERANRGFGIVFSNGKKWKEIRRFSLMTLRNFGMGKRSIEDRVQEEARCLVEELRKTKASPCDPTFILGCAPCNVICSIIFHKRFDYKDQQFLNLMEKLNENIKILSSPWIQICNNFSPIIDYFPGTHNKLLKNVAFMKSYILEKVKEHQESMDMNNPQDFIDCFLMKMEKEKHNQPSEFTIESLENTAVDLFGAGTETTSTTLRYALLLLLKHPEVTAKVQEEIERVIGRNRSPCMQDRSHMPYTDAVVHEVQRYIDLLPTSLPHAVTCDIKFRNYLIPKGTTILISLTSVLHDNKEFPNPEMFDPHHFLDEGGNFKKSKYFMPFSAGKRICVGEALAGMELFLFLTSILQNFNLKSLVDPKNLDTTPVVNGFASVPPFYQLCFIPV
CYP2C19 inh = blockers of cytochrome P450 2C19 activity – biochemical, luminescence, ADME assay, primary screen. CYP2C19 Supersomes, luciferin-H EGE luminescence, 30 min. inhibition, % at 5 µM. 96,000 compounds, 21% hits. AID 778, 2007;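 active means CYP2C19 inhibition above a set limit at 5 µM in the primary screen, cut at about 50% in these data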;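 further: plate controls were negative control wells for no effect and 2.5 mM tranylcypromine positive control for full effect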
CYP2C9 act = human CYP2C9 activators, primary screen, biochemical, luminescence; recombinant CYP2C9, luciferin-H conversion; active compounds read high; factor 1 = untreated enzyme, 0 = blocked; activation factor at 5 µM; 96,000 compounds, 1.4% hits;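 active means activation factor of 2 or more for CYP2C9 at a 5 µM dose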;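 further: 0 = sulfaphenazole-blocked wells and 1 = vehicle-only wells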
* marks the source's active call; other numbers are inactive results; x = not tested or not shown.

SMILES	sEH activator	sEH inhibitor	CYP2C19 act	CYP2C9 inhib	CYP2C19 inh	CYP2C9 act
CCNc1oc(COc2ccccc2F)nc1C#N	-6	4	0	39	96*	0.6
O=C(CSc1nnc(-c2ccncc2)n1Cc1ccco1)c1ccc(Cl)cc1	-1	1	0.1	92*	95*	0.1
CCCCCSc1nc2c(c(=O)[nH]c(=O)n2C)n1CCc1ccccc1	x	x	1	-3	0	1
Cc1ccc(C)c(NS(=O)(=O)c2cc(C(N)=O)ccc2C)c1	-6	6	0.2	2	76*	1
COc1cccc(OCCn2cc(C(=O)c3ccco3)c3ccccc32)c1	10	-7	0.1	98*	86*	0
CC(C)(C)NC(=O)C12CCC(C)(c3nc4ccccc4nc31)C2(C)C (stereo not given)	5	-4	0.8	19	22	0.8
COc1cccc(/C(O)=C2/C(=O)C(=O)N(Cc3cccnc3)C2c2ccco2)c1 (stereo not given)	18	-18	0.9	89*	14	0.1
CC(=O)C1=C(O)C(=O)N(C)C1c1ccccc1F (stereo not given)	x	x	1	4	0	1
CCC(C)(C)n1nnnc1C(c1cc(OC)ccc1OC)N1CCC(C(N)=O)CC1 (stereo not given)	6	-6	x	x	x	x
c1ccc(Oc2cccc(OCCCn3cncn3)c2)cc1	13	-15	0	94*	100*	0.1
Cc1cc(-c2ccccc2)[nH]c(=O)c1S(=O)(=O)c1ccccc1	9	-7	1	-7	-4	1.1
CCC(CC)C(=O)N=C1SC2CS(=O)(=O)CC2N1CCc1ccc(OC)cc1 (stereo not given)	1	-1	0.2	77*	80*	0.2
O=C(CCCC(=O)OCC(F)(F)C(F)F)Nc1nccs1	x	x	0.5	60*	51*	0.4
CCOC(=O)c1ccc(NC(=O)c2cc3ccccc3o2)cc1	x	x	0.6	42	42	0.6
O=C(Cn1[nH]c(=O)c2ccccc2c1=O)OCC(=O)N(Cc1ccccc1)Cc1ccccc1	6	-3	0.6	18	38	0.8
Cc1noc(C)c1CS(=O)(=O)c1ccc(Br)cc1	1	-1	0	6	98*	0.9
CCCC(C)C1C(C#N)=C(N)Oc2cc(C)oc(=O)c21 (stereo not given)	14	-8	x	x	x	x
Cc1cc(/C=C(/C#N)c2cccc(F)c2)c(C)n1-c1cccnc1	x	x	0.1	99*	89*	0
COc1ccc(OC)c(-n2c(-c3ccc(S(C)(=O)=O)cc3)cc(C=O)c2C)c1	-4	4	0.4	66*	60*	0.3
Cc1cc(C(=O)COC(=O)CCC(=O)c2ccc3c(c2)OCCO3)c(C)n1Cc1ccco1	5	-1	0.3	68*	67*	0.3
Clc1ccc2c(NCc3ccco3)ncnc2c1	5	-7	0.2	55*	79*	0.4
CCC(=O)N/C=C/n1cnc2cc(C(F)(F)F)ccc21	8	-8	0.2	38	80*	0.6
CC(C)(C)n1nnnc1C(c1ccncc1)N1CCN(c2ccc(O)cc2)CC1 (stereo not given)	6	-4	0.5	76*	49	0.2
O=C(C1CC1c1ccccc1)N1CCN(c2cccc(Cl)c2)CC1 (stereo not given)	-8	10	0.4	47	60*	0.5
COc1ccc(Cl)cc1NC(=O)C12CCC(C)(C(=O)O1)C2(C)C (stereo not given)	-1	0	0.2	-65	83*	1.6
SMILES	sEH activator	sEH inhibitor	CYP2C19 act	CYP2C9 inhib	CYP2C19 inh	CYP2C9 act
Cc1ccc(N2CC(C(=O)NCCCn3ccnc3)CC2=O)cc1 (stereo not given)	7	-4	0.1	76*	85*	0.2
O=c1c2[nH]c3ccccc3c2ncn1CCN1CCOCC1	-6	6	0.6	13	37	0.9
C#CC(=O)N(c1cc(OC)ccc1OC)C(C(=O)NC1CCCC1)c1cccs1 (stereo not given)	13	-10	0.7	25	28	0.8
CCC(c1nnnn1CCOC)N1CCN(C(=O)c2ccco2)CC1 (stereo not given)	15	-14	0.7	10	27	0.9
CCN1CCN(c2ncc(C(=O)N3CCCc4ccccc43)c3ccccc23)CC1	x	x	0.2	26	81*	0.7
CC(=O)Cc1nsc(NC(=O)C2Cc3ccccc3C(=O)O2)n1 (stereo not given)	2	-3	1	-5	-3	1.1
C/C(=N\NC(=O)c1ccccc1C)c1cccc([N+](=O)[O-])c1	1	1	0.6	13	39	0.9
Cc1ccc2cc(CN(C(=O)c3ccncc3)C(C)C)c(=O)[nH]c2c1	-16	16	0.8	22	23	0.8
Cc1cc(C(=O)CN2C(=O)NC3(CCCc4ccccc43)C2=O)c(C)n1C (stereo not given)	7	-8	0.7	72*	32	0.3
O=C(CSc1nnc(-c2ccco2)o1)c1ccccc1	-8	8	0.9	14	6	0.9
C=CCn1c(SCc2nc3ccccc3c(=O)[nH]2)nc2ccccc2c1=O	0	0	0.7	83*	33	0.2
Cc1cc2nc(-c3cccc(NC(=O)c4ccc(Br)o4)c3C)oc2cc1C	-22	22	0.8	50*	19	0.5
CCCCCNc1nc(NCCCO)c(C#N)c2c1CN(C)CC2	6	-6	0.8	54*	24	0.5
O=C(/C=C/N1CCOCC1)c1ccc(-c2ccccc2)cc1	16	-15	0.8	89*	21	0.1
COc1cccc(S(=O)(=O)NCc2ccc(C(=O)Nc3ccc(C)cc3)cc2)c1	0	2	0.9	-5	8	1.1
CS(=O)(=O)N(Cc1ccccc1)c1ccc(C(=O)NCc2cccnc2)cc1	3	-2	0.1	91*	91*	0.1
CCS(=O)(=O)N1CCN(c2ccccn2)CC1	4	-4	0.8	20	24	0.8
Cc1sc2ncnc(NCC(c3ccco3)N(C)C)c2c1C (stereo not given)	-3	4	x	x	x	x
O=C(c1ccccc1)c1ccc(C(=O)N2CCN(c3ccc(F)cc3)CC2)o1	-2	2	0.1	81*	89*	0.2
COc1ccc(C2=NOC(C(=O)NCc3ccco3)C2)cc1 (stereo not given)	2	-3	0.8	-17	18	1.2
c1ccc(-n2c(SCc3ccncc3)nnc2-c2ccco2)cc1	-4	5	0.4	76*	59*	0.2
Cc1ccc(C(=O)CCNc2ccc(Br)cc2)o1	-10	14	0.1	27	91*	0.7
CCCC(c1nnnn1Cc1ccc(OC)cc1)N1CCN(c2ccccc2OC)CC1 (stereo not given)	7	-6	0.6	48	43	0.5
CCOCCCn1c(=O)c(NC(=O)c2ccc(OCC)cc2)c2n(c1=S)CCCCC2	6	-5	0.9	26	7	0.7
